In PubChem BioAssay (EPA / NIEHS) one finds AC50 and outcome data, which are given here for 4 compounds.

The target in assay [1] is Paired box protein Pax-6 (Homo sapiens) (UniProt P26367). The assay is described as follows: ATG_Pax6_CIS: Attagene CIS-FACTORIAL HepG2 Assay for human Paired Box 6 (PAX6) (AID 2282956). The settings on record: HepG2 CIS-FACTORIAL PAX6 reporter transcription, RNA readout; actives raise or lower the signal. Summed up: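 Transient MRTU transfection of HepG2 → compound exposure 24 h → TriZol RNA, oligo(dT) RT → PCR, 6-FAM primer extension, HpaI cut → capillary electrophoresis; activity fitted both directions against DMSO.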

The nature of assay [2]: ATG_PXRE_CIS: Attagene CIS-FACTORIAL HepG2 Assay for human Pregnane X Receptor Element (PXRE) (AID 2282957). The settings on record: HepG2 Attagene CIS-FACTORIAL PXRE reporter, mRNA; actives raise or lower the signal. Put shortly:
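Cells: HepG2, transiently transfected reporter units under cis promoter control. Exposure: 24 h. Detection: reporter mRNA via RT-PCR/CE fluorescence; bidirectional fitting, DMSO-referenced.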

Assay [3] can be described thus: ATG_PPRE_CIS: Attagene CIS-FACTORIAL HepG2 Assay for human Peroxisome Proliferator-activated Response Element (PPRE) (AID 2282958). The settings on record: HepG2 PPRE cis-element reporter, Attagene transcription factor profiling; actives raise or lower the signal. Summed up:
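Cells are first transfected transiently with the multiplexed reporter library, then dosed for 24 h. Total RNA is reverse-transcribed, amplified, fluorescently end-labeled and HpaI-cut before capillary electrophoresis; activity is fitted bidirectionally against DMSO controls.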

Assay [4] can be described thus: ATG_RORE_CIS: Attagene CIS-FACTORIAL HepG2 Assay for human RAR-related Orphan Receptor Element (RORE) (AID 2282959). The settings on record: HepG2 Attagene cis-factorial RORE reporter, mRNA; actives raise or lower the signal. Summed up: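 Cells were HepG2 carrying transfected cis-regulated reporter constructs, dosed for 24 hours. Total RNA was reverse-transcribed and reporter cDNA amplified, fluorescently labeled and sized by capillary electrophoresis. Activity was fitted bidirectionally relative to DMSO.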

Assay [5] in a line: ATG_Sox_CIS: Attagene CIS-FACTORIAL HepG2 Assay for human SRY-box transcription factor (SOX) (AID 2282960). To be noted: HepG2 Attagene cis-factorial SOX reporter, mRNA; actives raise or lower the signal. Summed up: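 Transient MRTU transfection of HepG2; 24 h compound incubation; TriZol RNA, oligo(dT) RT, PCR, 6-FAM primer extension, HpaI cut, CE. Bidirectional fit, DMSO = baseline.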

A short description of assay [6]: ATG_SREBP_CIS: Attagene CIS-FACTORIAL HepG2 Assay for human Sterol Regulatory Element Binding (SREBP) (AID 2282962). The settings on record: HepG2 Attagene cis-factorial SREBP reporter, mRNA; actives raise or lower the signal. Summed up:
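Transfected HepG2 (cis-regulated reporter library, endogenous TFs) → compound 24 h → total RNA → oligo(dT) RT → reporter-specific PCR → FAM primer extension, HpaI cut → CE fluorescence. Fit bidirectional vs DMSO.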

Assay [7] deals with Signal transducer and activator of transcription 3 (Homo sapiens) (UniProt P40763). Kind of assay: ATG_STAT3_CIS: Attagene CIS-FACTORIAL HepG2 Assay for human Signal Transducer and Activator of Transcription 3 (STAT3) (AID 2282963). The settings on record: HepG2, Attagene cis-factorial STAT3 reporter transcription; actives raise or lower the signal. Put shortly: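 Values derive from bidirectional fits relative to DMSO of reporter mRNA levels, measured by RT-PCR with capillary electrophoresis, in HepG2 cells carrying transiently transfected cis-regulated reporter units and exposed 24 h.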

Assay [8] can be described thus: ATG_TA_CIS: Attagene CIS-FACTORIAL HepG2 Assay for human TA Basal Promoter (AID 2282964). To be noted: HepG2 Attagene CIS-factorial TA basal promoter reporter; actives raise or lower the signal. Put shortly:
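HepG2 cells transiently transfected with multiplexed cis-promoter reporter units, dosed 24 h. Reporter mRNA measured by RT-PCR, 6-FAM labelling, HpaI digestion and capillary electrophoresis; bidirectional fit versus DMSO baseline, serving as background control.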

A short description of assay [9]: ATG_TCF_b_cat_CIS: Attagene CIS-FACTORIAL HepG2 Assay for human T-Cell-Factor with beta-catenin (TCF/b-cat) (AID 2282965). To be noted: HepG2 TCF/beta-catenin cis-reporter transcription, actives raise or lower the signal. Put shortly:
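Cells of the HepG2 line carry transiently transfected reporter units whose promoters respond to endogenous factors. Twenty-four hours post-dosing, reporter mRNA induction is measured by fluorescent RT-PCR and capillary electrophoresis, with DMSO as baseline.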

A short description of assay [10]: ATG_TAL_CIS: Attagene CIS-FACTORIAL HepG2 Assay for human TAL Basal Promoter (AID 2282966).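 Further: background control endpoint measuring basal TAL promoter reporter mRNA not a specific factor.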 The settings on record: HepG2 Attagene cis-factorial TAL promoter reporter; actives raise or lower the signal. Summed up: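 RT-PCR plus capillary electrophoresis quantifies reporter mRNA induction in transiently transfected HepG2 cells after 24 h chemical treatment. DMSO serves as negative control and baseline for bidirectional fitting.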

The nature of assay [11]: ATG_TGFb_CIS: Attagene CIS-FACTORIAL HepG2 Assay for human Transforming Growth Factor (TGF) (AID 2282967). The settings on record: HepG2 Attagene CIS TGFb reporter, mRNA transcription; actives raise or lower the signal. Put shortly:
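HepG2 cells transiently transfected with cis-promoter-driven multiplexed reporter units; 24 h compound exposure. Reporter mRNA measured by RT-PCR, 6-FAM labeling, HpaI digestion and capillary electrophoresis; bidirectional fit versus DMSO baseline.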

Assay [12] in a line: ATG_VDRE_CIS: Attagene CIS-FACTORIAL HepG2 Assay for human Vitamin D Receptor Element (VDRE) (AID 2282968). The settings on record: HepG2 VDRE cis-reporter transcription, actives raise or lower the signal. Put shortly:
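Cell-based multiplexed reporter format in human liver HepG2 cells, 24 h post-dose. Fluorescence from capillary electrophoresis of reporter cDNA gives the signal, with DMSO as negative control and baseline.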

Assay [13] has as its target Estrogen receptor (Homo sapiens) (UniProt P03372). Kind of assay: ATG_ERa_TRANS: Attagene TRANS-FACTORIAL HepG2 Assay for human Estrogen Receptor alpha (ERa) (AID 2282970; active means hit-call score of the fitted dose curve at least 0.9, where 1 is the maximum). The settings on record: HepG2 Attagene TRANS ERa GAL4 reporter, mRNA. Put shortly: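 Cells: HepG2, transiently transfected. Construct: GAL4-UAS reporter units regulated by exogenous NR-Gal4 chimeras. Time: 24 h. Detection: reporter mRNA by RT-PCR, capillary electrophoresis, fluorescence. Baseline: DMSO, upward fitting.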

Assay [14] deals with X-box-binding protein 1 (Homo sapiens) (UniProt P17861). Kind of assay: ATG_Xbp1_CIS: Attagene CIS-FACTORIAL HepG2 Assay for human X-box Binding Protein 1 (XBP1) (AID 2282972). To be noted: HepG2 XBP1 cis-element reporter, Attagene multiplex; actives raise or lower the signal. Put shortly: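 HepG2, transient MRTU transfection (cis-promoter driven), 24 h compound exposure. Total RNA → oligo(dT) RT → PCR → 6-FAM labeling → HpaI cut → CE. Bidirectional fit vs DMSO.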

Assay [15] concerns the target Transcription factor Sp1 (Homo sapiens) (UniProt P08047). Kind of assay: ATG_Sp1_CIS: Attagene CIS-FACTORIAL HepG2 Assay for human Specificity Protein 1 (Sp1) (AID 2282961). To be noted: HepG2 Sp1 cis-reporter transcription, actives raise or lower the signal. Summed up: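 Endogenous Sp1 activity was gauged in human liver HepG2 cells bearing transfected reporter units under a cis-regulating promoter. After 24 h dosing, reporter mRNA was quantified by RT-PCR with capillary electrophoresis, and activity fitted bidirectionally versus DMSO.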

The target of assay [16] is Nuclear receptor subfamily 1 group I member 3 (Homo sapiens) (UniProt Q14994). The assay is described as follows: ATG_CAR_TRANS: Attagene TRANS-FACTORIAL HepG2 Assay for human Constitutive Androstane Receptor (CAR) (AID 2282969; active means hit-call score of the fitted dose curve at least 0.9, where 1 is the maximum;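 further: activators raise reporter mRNA above DMSO so AC50 marks induction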). To be noted: HepG2 Attagene TRANS-FACTORIAL CAR reporter. Put shortly:
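HepG2 cells transiently transfected with GAL4-UAS reporter units; TRANS format reads activity of exogenous chimeric NR-Gal4 protein. After 24 h dosing, reporter mRNA quantified by RT-PCR, 6-FAM labelling and capillary electrophoresis; gain of signal fitted against DMSO.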

Assay [17] concerns the target Steroid hormone receptor ERR1 (Homo sapiens) (UniProt P11474). The assay is described as follows: ATG_ERRa_TRANS: Attagene TRANS-FACTORIAL HepG2 Assay for human Estrogen-Related Receptor alpha (ERRa) (AID 2282971; active means hit-call score of the fitted dose curve at least 0.9, where 1 is the maximum). The settings on record: HepG2 Attagene TRANS reporter, ERRa transactivation. Put shortly:
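Reporter transcripts from ERRa-Gal4 chimera activity measured in transiently transfected human HepG2 cells 24 hours after dosing, using RT-PCR with 6-FAM primer extension, HpaI digestion and capillary electrophoresis; DMSO is baseline.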

Assay [18] in a line: ATG_GAL4_TRANS: Attagene TRANS-FACTORIAL HepG2 Assay for GAL4 (Internal Marker) (AID 2282976; active means hit-call score of the fitted dose curve at least 0.9, where 1 is the maximum). The settings on record: HepG2 Attagene TRANS GAL4 internal marker reporter. Put shortly: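 In transfected human HepG2 liver cells dosed 24 h, GAL4 reporter mRNA serves as a baseline marker. Detection by RT-PCR with fluorescent capillary electrophoresis, activity fitted upward relative to DMSO.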

The nature of assay [19]: ATG_M_19_TRANS: Attagene TRANS-FACTORIAL HepG2 Assay for M19 Transcription Factor (Internal Marker) (AID 2282974; active means hit-call score of the fitted dose curve at least 0.9, where 1 is the maximum). The settings on record: HepG2 Attagene TRANS-FACTORIAL M19 internal marker reporter. Summed up:
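Cells: human HepG2, transiently transfected with multiplexed reporter transcription units. Exposure: 24 h. Detection: RT-PCR of reporter mRNA with capillary electrophoresis. Analysis: gain-of-signal vs DMSO.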

Molecules are shown by their SMILES. Records with an inconclusive call do not appear. The source made the active and inactive calls. How the source made its calls, unless noted: active means hit-call score of the fitted dose curve at least 0.9, where 1 is the maximum; inactive means score below 0.9.

Sequence of Signal transducer and activator of transcription 3 (Homo sapiens) (P40763 whole entry, looked up): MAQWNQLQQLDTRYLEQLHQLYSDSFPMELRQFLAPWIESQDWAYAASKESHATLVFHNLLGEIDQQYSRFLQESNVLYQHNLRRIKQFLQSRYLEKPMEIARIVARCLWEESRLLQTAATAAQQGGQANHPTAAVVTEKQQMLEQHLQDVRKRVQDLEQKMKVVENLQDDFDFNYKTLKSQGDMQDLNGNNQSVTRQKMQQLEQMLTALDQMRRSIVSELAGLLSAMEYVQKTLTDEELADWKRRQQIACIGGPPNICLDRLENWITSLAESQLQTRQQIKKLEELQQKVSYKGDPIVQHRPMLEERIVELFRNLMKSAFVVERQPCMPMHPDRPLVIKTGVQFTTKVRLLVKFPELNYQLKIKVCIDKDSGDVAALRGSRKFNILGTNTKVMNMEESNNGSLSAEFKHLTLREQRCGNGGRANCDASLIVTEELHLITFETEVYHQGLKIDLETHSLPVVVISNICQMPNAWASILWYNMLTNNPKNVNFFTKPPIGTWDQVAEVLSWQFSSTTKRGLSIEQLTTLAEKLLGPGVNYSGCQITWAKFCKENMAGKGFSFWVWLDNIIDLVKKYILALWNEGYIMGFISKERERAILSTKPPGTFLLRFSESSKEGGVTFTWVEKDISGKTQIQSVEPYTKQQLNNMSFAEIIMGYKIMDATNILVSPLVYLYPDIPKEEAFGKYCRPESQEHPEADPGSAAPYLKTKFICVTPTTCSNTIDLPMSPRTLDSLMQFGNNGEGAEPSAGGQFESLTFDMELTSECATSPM
Sequence of Paired box protein Pax-6 (Homo sapiens) (P26367 whole entry, looked up): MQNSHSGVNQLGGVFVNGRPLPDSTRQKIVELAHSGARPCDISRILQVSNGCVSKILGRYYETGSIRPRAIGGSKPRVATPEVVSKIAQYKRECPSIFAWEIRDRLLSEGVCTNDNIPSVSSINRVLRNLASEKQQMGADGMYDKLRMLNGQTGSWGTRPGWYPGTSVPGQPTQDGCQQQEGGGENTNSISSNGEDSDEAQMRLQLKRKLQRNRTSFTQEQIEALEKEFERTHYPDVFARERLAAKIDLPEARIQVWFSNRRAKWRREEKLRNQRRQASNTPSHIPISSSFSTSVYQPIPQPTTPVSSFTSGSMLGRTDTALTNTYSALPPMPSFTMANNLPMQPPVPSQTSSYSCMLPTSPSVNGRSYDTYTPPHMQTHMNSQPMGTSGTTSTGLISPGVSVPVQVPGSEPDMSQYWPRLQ
Sequence of X-box-binding protein 1 (Homo sapiens) (P17861 whole entry, looked up): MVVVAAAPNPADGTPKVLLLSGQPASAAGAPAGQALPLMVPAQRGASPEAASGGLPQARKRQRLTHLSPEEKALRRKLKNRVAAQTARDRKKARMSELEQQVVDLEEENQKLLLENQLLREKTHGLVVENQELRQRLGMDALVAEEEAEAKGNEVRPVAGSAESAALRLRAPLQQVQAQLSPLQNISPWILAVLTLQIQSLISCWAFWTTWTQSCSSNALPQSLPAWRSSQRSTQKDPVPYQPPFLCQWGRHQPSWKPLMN
Sequence of Nuclear receptor subfamily 1 group I member 3 (Homo sapiens) (Q14994 whole entry, looked up, the tested form may be a part): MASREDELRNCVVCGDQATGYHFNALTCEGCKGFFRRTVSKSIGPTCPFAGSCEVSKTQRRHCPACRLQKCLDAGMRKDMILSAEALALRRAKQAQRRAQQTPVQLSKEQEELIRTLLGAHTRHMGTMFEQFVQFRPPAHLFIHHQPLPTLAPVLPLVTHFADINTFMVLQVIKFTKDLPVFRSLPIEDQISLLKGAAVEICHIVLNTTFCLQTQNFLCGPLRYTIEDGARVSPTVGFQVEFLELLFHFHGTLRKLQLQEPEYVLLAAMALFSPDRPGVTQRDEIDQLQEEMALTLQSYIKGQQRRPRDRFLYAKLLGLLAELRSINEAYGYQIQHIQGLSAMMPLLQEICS
Sequence of Estrogen receptor (Homo sapiens) (P03372 whole entry, looked up, the tested form may be a part): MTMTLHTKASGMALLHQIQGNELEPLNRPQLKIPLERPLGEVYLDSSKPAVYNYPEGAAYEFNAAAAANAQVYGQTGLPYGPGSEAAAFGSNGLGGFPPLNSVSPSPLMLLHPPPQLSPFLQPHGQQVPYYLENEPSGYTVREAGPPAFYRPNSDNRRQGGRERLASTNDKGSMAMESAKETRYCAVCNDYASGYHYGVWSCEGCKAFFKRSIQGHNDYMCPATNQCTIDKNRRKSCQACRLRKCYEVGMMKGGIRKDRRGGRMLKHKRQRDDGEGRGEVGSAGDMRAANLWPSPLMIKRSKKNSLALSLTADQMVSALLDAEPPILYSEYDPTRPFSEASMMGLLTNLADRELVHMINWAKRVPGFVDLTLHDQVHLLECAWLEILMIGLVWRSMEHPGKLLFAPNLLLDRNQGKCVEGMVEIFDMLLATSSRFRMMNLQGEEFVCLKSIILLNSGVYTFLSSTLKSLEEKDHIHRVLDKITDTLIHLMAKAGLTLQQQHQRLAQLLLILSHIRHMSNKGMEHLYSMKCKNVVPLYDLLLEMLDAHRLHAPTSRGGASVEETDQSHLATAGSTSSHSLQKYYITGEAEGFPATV
Sequence of Transcription factor Sp1 (Homo sapiens) (P08047 whole entry, looked up): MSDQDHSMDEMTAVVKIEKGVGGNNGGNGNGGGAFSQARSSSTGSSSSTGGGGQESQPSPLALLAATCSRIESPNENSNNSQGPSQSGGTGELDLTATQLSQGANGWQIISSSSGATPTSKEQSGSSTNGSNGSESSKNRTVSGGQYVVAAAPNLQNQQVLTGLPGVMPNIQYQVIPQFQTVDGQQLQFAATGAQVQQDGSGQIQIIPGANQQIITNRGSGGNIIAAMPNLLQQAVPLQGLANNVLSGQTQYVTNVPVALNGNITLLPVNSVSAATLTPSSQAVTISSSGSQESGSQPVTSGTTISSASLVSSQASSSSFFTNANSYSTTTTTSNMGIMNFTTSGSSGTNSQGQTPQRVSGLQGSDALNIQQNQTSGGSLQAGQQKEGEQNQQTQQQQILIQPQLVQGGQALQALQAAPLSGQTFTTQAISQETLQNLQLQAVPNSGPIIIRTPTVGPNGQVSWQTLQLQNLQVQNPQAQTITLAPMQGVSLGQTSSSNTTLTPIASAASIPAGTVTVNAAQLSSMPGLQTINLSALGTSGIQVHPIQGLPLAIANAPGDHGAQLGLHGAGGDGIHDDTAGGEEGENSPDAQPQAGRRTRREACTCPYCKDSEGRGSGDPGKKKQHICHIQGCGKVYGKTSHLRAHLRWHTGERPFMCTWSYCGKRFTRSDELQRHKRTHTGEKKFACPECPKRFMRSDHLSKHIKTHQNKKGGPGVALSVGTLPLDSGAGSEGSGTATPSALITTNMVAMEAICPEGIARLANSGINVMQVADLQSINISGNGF
Sequence of Steroid hormone receptor ERR1 (Homo sapiens) (P11474 whole entry, looked up, the tested form may be a part): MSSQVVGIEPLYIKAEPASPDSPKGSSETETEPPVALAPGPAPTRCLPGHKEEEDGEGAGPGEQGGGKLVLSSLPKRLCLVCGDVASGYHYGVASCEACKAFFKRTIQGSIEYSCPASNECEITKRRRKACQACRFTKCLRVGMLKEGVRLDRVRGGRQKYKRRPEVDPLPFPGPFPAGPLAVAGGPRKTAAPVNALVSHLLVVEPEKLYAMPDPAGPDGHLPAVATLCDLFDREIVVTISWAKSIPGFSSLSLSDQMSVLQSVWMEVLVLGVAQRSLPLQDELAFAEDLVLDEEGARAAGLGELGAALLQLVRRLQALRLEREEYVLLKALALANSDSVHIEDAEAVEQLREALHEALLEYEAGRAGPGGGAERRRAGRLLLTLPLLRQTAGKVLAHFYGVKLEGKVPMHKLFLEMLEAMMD

The AC50 is the concentration giving half of the maximal activity seen. As for `CC/C=C\C/C=C\C/C=C\CCCCCCCC(=O)O`, the AC50 in [1] is 100 µM (active); in [2], 181 µM (active); in assay [3] it was 40.1 µM (active); in [4] it was 48.7 µM (active); in [9], 53.6 µM (active); in assay [12] it was 62.7 µM (active). Also, the AC50 in [14] was 160 µM (active). In addition, the call in assay [5], in assay [6], in assay [7], in [8], in assay [10] and in [11] was inactive. Also, in assay [13], the result was inactive.
For `NC(=O)N=NC(N)=O`, the result in [1], in assay [2], in assay [3], in assay [4], in [5] and in assay [15] was inactive. In addition, the call in assay [7], in [8], in [9], in assay [10], in assay [11] and in assay [16] was inactive. The compound was called inactive in assay [17], in assay [14] and in [18].
With `CCN(CC#N)c1cccc(C)c1`, the compound was classed as inactive in [1], in assay [3], in assay [4], in assay [5], in assay [6] and in [7]. Moreover, the result in [9], in [10], in assay [11], in assay [12], in assay [16] and in assay [13] was inactive. In addition, the call in assay [14] was inactive. The half-maximal activity concentration (AC50) in assay [2] was 45.3 µM (active).
Consider `c1c[nH]cn1`, for which the compound was classed as inactive in assay [1], in assay [3], in assay [4], in assay [5], in assay [15] and in [7]. Further, the outcome in assay [8], in [9], in [10], in assay [11], in [12] and in assay [14] was inactive. The compound was called inactive in assay [19] and in [18]. In [2], the concentration at half-maximal activity (AC50) is 63.8 µM (active).
